In PubChem BioAssay AID504374 (National Center for Advancing Translational Sciences (NCATS), 2011):
Where “and” joins values, the source holds several entries; their conditions need not be identical. Identical values can stand only once. In all, about 1,500 compounds went through this assay and about 100 (6.7%) were called active. Where a call stands in place of a potency, no number is given. Another 7% or so got no clear call; they are omitted. The sample holds actives, similar compounds and a random draw of the others, so the mix is not that of the screen. The call rests on the fitted dose curve; in most records, active means well fitted inhibition curve with a large enough effect; inconclusive means small, poorly fitted or top-dose-only effect, or effect the other way; inactive means flat fitted curve, though single readings scatter.

Biological target: Runt-related transcription factor 1 (Homo sapiens) + Core-binding factor subunit beta (Homo sapiens) (UniProt Q01196+Q13951)
Sequence (Q01196 whole entry, looked up): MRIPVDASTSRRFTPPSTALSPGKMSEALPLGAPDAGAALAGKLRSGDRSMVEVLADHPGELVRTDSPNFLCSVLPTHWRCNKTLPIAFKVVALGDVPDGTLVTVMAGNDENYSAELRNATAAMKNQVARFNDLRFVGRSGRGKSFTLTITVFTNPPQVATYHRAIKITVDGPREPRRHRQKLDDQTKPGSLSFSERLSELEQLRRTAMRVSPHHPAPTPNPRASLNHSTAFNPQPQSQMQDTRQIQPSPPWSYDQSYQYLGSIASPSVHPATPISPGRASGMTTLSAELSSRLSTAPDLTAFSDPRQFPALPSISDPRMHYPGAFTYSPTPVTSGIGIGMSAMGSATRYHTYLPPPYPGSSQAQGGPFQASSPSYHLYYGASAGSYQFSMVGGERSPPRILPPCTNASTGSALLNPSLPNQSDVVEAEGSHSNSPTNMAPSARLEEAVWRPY
Sequence (Q13951 whole entry, looked up): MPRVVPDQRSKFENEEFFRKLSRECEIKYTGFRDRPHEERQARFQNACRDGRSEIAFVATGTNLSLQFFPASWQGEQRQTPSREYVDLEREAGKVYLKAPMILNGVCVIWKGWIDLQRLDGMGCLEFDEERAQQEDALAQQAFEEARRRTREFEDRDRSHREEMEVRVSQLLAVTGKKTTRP
Assay: qHTS Assay for Compounds Blocking the Interaction Between CBF-beta and RUNX1 for the Treatment of Acute Myeloid Leukemia: Hit Validation; further: nearly all actives have a fitted effect of over 60% in size
Conditions: AlphaScreen CBFb-His/RUNX1-biotin binding; series mostly up to 59.8 µM
In short: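 Compounds were added to a premixed CBF-beta-His/RUNX1-biotin complex (30 nM each, 20 min) for 15 min. Nickel and streptavidin AlphaScreen beads followed for 90 min at room temperature, with emission at 440 nm […].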
Potency means the concentration at half of the fitted maximal effect.

SMILES | Potency
COC(=O)C(=Cc1ccccc1[N+](=O)[O-])C(=O)OC | inactive
COc1ccc(CCN(C)CCC(=O)Nc2cccc(C)c2)cc1OC | inactive
O=C(O)c1cccnc1C(=O)O | 14.1 µM (active)
O=C1OCC2OC(O)C(O)C(O)C2OC(=O)c2cc(O)c(O)c(O)c2-c2c(O)c(O)c3oc(=O)c4c(c(O)c(O)c5oc(=O)c2c3c54)-c2c1cc(O)c(O)c2O (stereo not given) | 0.224 µM (active)
NC(=O)c1cccnc1Oc1ccc(Cl)cc1 | inactive
CCOC(=O)c1c(C)n(C)c2ccc(OC)c(NC(=O)CCN3CCC(Cc4ccccc4)CC3)c12 | inactive
CCOC(=O)/C(C#N)=C/Nc1ccccc1OC(F)(F)F | inactive
Cc1ccc(Cn2c(N/N=C/c3ccncc3)nc3c2c(=O)n(C)c(=O)n3C)cc1 | inactive
CCCOc1ccc(CSC(=N)N)cc1C(=O)OC | inactive
Cc1cccc(CC(=O)c2c[nH]c3ccccc23)c1 | inactive
CNC(=O)Nc1cc(NC(=O)NC)cc(C(F)(F)F)c1 | inactive
Nc1nc(-c2ccccc2)c(N=Nc2cccc3ccccc23)s1 | 1.94 µM (active)
CCOC(=O)NC1=NCC(C)S1 (stereo not given) | inactive
Nc1ccc(N)c(C(=O)O)c1 | 0.794 µM (active)
CC(=O)Nc1nnc(CSCc2ccc(F)cc2)s1 | inactive
S=C(N/N=C/c1cccc2ccccc12)Nc1cccc(Cl)c1 | inactive
CCOC(=O)/C(C#N)=C/Nc1cc(F)ccc1C | inactive
O=c1c(O)cccc2cc(O)c(O)c(O)c12 | 447 nM (active) and 631 nM (active)
Cc1onc(-c2ccccc2)c1C(=O)NC(=S)NNC(=O)c1ccco1 | inactive
Cc1nn2c(NCCOCCO)c3c(nc2c1-c1ccccc1)CCC3 | inactive
Cc1ccccc1-c1noc(-c2ccccc2C(=O)NCC2CCCO2)n1 (stereo not given) | inactive
Nc1ncccc1OCc1ccc(Cl)c(Cl)c1 | inactive
COc1ccc(/C=N/NC(=O)c2ccc3nc[nH]c3c2)cc1OC | inactive

SMILES | Potency
CCOC(=O)CN1NC2(CCCCCC2)NC1=S | inactive
CC(=O)c1cc(O)c2ccccc2c1O | inactive
O=[N+]([O-])c1ccc(O)c(/C=N/NC2=NS(=O)(=O)c3ccccc32)c1 | 2.82 µM (active)
Cc1oc(S(=O)(=O)N(C)C)cc1C(=O)Nc1ccc(Cl)cc1 | inactive
O=C(O)c1cc2ccccc2cc1Nc1ccccc1 | inactive
NCC(=O)Nc1ccc(Cl)cc1C(=O)c1ccc[nH]1 | 3.55 µM (active)
Cn1cnc(S(=O)(=O)Nc2ccc(OC(F)F)cc2)c1 | inactive
CCCC(=O)c1cc(O)c(O)cc1O | 4.47 µM (active)
O=C(O)/C=C/C(=O)Nc1ccc(Cl)cc1C(=O)c1ccccc1 | inactive
O=C(CN1CCN(C(c2ccccc2)c2ccccc2)CC1)N1N=CCC1c1ccccc1 (stereo not given) | inactive
CC(C)NC(=O)Nc1cccc(Cl)c1 | inactive
CC(C)(C)c1ccc(NC(=O)c2ccsc2)cc1 | inactive
Cc1ccccc1NC(=S)N(CCN(C)C)C(C)c1ccccn1 (stereo not given) | 4.86 µM (active)
COC(=O)CC1C(=O)NCCN1C(=S)Nc1ccc(F)cc1 (stereo not given) | inactive
CCCCC(=O)Nc1ccc(NC(=S)NC(=O)c2ccco2)cc1OC | inactive
Nc1nc(-c2ccccc2)c(N=Nc2ccc(Cl)cc2)s1 | 13.7 µM (active)
Cc1ccc(Cn2nc(C)cc2C(=O)Nc2ccc(Cl)cc2)cc1 | inactive
C=CCn1c(SCc2ccccc2Cl)nnc1-c1sc2nc(C)cc(C)c2c1N | inactive
Cc1cc(C)cc(NC(=O)NCC(O)COc2ccc([N+](=O)[O-])cc2)c1 (stereo not given) | inactive
Cc1c(Cl)cccc1NC(=S)N(CCN(C)C)C(C)c1ccccn1 (stereo not given) | 4.34 µM (active)
O=C(/C=C/c1ccccc1)c1c[nH]c2ccccc12 | inactive
Cc1ccc(Cl)cc1NC(=S)N(CCN(C)C)C(C)c1ccccn1 (stereo not given) | 5.46 µM (active)
COc1ccc2[nH]c(=O)c(CN(C(=O)c3cccnc3)c3ccc(C)cc3C)cc2c1 | inactive

SMILES | Potency
CC1=NNC(=O)C1Cc1ccc(F)cc1 (stereo not given) | inactive
CC(C)(NC(=O)c1cc(Cl)c2ccccc2c1O)C(=O)O | inactive
O=c1c(-c2cc(O)c(O)c(O)c2)coc2cc(O)c(O)c(O)c12 | 0.447 µM (active)
Cc1cc2nc3ccc(=[N+](C)C)cc-3sc2cc1N | 6.31 µM (active)
O=C(c1ccc(Cn2cc(Cl)c([N+](=O)[O-])n2)cc1)N1CCN(Cc2ccccc2)CC1 | inactive
Cc1cc([N+](=O)[O-])nn1Cc1ccc(C(=O)N/N=C/c2ccc(N(C)C)cc2)cc1 | inactive
c1cnc2c(c1)ccc1cccnc12 | 1.12 µM (active)
COC(=O)CC1C(=O)NC(C)=C1C(=O)OC (stereo not given) | inactive
Nn1c(SCC(=O)Nc2ccc(S(N)(=O)=O)cc2)nnc1C(F)(F)F | inactive
CC1=NN(c2ccccc2)C(=O)/C1=C/C=C/c1ccc(N(C)C)cc1 | 1.12 µM (active)
C=C(C)C(=O)Nc1cccnc1Oc1ccc(F)cc1F | inactive
COc1ccccc1C1CCN(C(=O)c2ccco2)CC1 | inactive
Nc1nc(Nc2ccccc2)nc(NCCO)c1[N+](=O)[O-] | inactive
CC(Cc1c[nH]c2ccccc12)C(=O)O (stereo not given) | 12.2 µM (active)
Oc1ccccc1/C=N/Nc1ncc(Br)cn1 | 3.55 µM (active)
Cc1c(C(=O)/C=C/N(C)C)nnn1-c1ccc(Cl)c(Cl)c1 | inactive
O=C(OCC1OC(OC(=O)c2cc(O)c(O)c(OC(=O)c3cc(O)c(O)c(O)c3)c2)[C@@H](OC(=O)c2cc(O)c(O)c(OC(=O)c3cc(O)c(O)c(O)c3)c2)C(OC(=O)c2cc(O)c(O)c(OC(=O)c3cc(O)c(O)c(O)c3)c2)C1OC(=O)c1cc(O)c(O)c(OC(=O)c2cc(O)c(O)c(O)c2)c1)c1cc(O)c(O)c(OC(=O)c2cc(O)c(O)c(O)c2)c1 (stereo not given in full) | 0.398 µM (active)
CC1(C)C(CC2OCC(CN3CCCCC3)O2)[C@H]2CC[C@@H]1C2 (stereo not given in full) | inactive
COc1ccc(-c2nnsc2N2C(=O)c3ccccc3C2=O)cc1 | inactive
c1cnc2ccc3ncccc3c2c1 | inactive
CNC(=O)C(=O)N/N=C/c1cccnc1 | inactive
Cc1nc(C)c(-c2ccnc(/N=C/NO)n2)s1 | inactive
COc1ccc(Oc2ccc(-c3ccn[nH]3)cc2)cc1 | inactive

SMILES | Potency
COc1ccc(NC(=O)c2cccs2)cn1 | inactive
COc1cccc(/C=N/NC(=O)C(C)Cn2cnc3ccccc32)c1 (stereo not given) | inactive
Cc1cc(NC(=O)c2c(-c3c(F)cccc3Cl)noc2C)no1 | inactive
CCCc1nc2sc3ccccc3c(=O)c2c(=O)n1Cc1ccc(OC)cc1 | inactive
COC(=O)Cc1[nH]c(=O)[nH]c1C(=O)OC | inactive
CC1=NN(c2nc3ccccc3s2)C(O)(C(F)(F)F)C1 (stereo not given) | inactive
Cc1onc(-c2c(F)cccc2Cl)c1C(=O)N=C(N)N1CC(C)OC(C)C1 (stereo not given) | inactive
COC(=O)c1cc(NS(=O)(=O)c2ccc(F)cc2)ccc1N1CCOCC1 | inactive
CN(C)C(=O)CSc1nnc(NC(=O)CCc2ccccc2)s1 | inactive
C=C(C)C(=O)Nc1cccnc1Oc1ccc(F)cc1 | inactive
COc1ccccc1/C=C/C=N/n1c(-c2ccccn2)n[nH]c1=S | 11.2 µM (active)
COc1ccc(OC)c(-c2c3cc(O)c(=O)cc-3oc3cc(O)c(O)cc23)c1 | 2.24 µM (active)
Oc1ccc(/C=N/NC(=S)Nc2cccnc2)c(O)c1O | 1.26 µM (active)
COc1cc(/C=N/Nc2ccc(S(N)(=O)=O)cc2[N+](=O)[O-])cc(OC)c1O | inactive
CSC(=Nc1ccccc1)Nc1ccccc1 | inactive
CCOc1ccccc1/C=C(/C#N)C(N)=O | inactive
N#Cc1ccc(S(=O)(=O)N2CCCN(c3ccc(C(F)(F)F)cn3)CC2)cc1 | inactive
O=[N+]([O-])c1cc2c(cc1/C=N/n1c(-c3ccccn3)n[nH]c1=S)OCO2 | 10 µM (active)
Cc1ccc(CN(C(=O)c2cc(=O)c3cc(C)cc(C)c3o2)C2CCS(=O)(=O)C2)cc1 (stereo not given) | inactive
Cc1ccc2[nH]cc(CCNC(=O)/C=C/c3ccco3)c2c1 | inactive
Cc1ccnn1CC(=O)N/N=C/c1cn[nH]c1-c1ccc(F)cc1 | inactive
Cc1ccccc1Nc1ncc(C#N)c(N)n1 | inactive
O=C(NC(=S)Nc1ccccc1N1CCCC1)c1ccco1 | inactive

SMILES | Potency
CCOC(=O)N1CCC(NC(=O)CCCC(=O)O)CC1 | inactive
Cc1ccc(C)c(NC(=S)N(CCN(C)C)C(C)c2ccccn2)c1 (stereo not given) | 4.86 µM (active)
CCOC(=O)N1CCC(NS(=O)(=O)c2ccc(C)c(Cl)c2)CC1 | inactive
Cc1cccc(C)c1NC(=S)N1CC(C)OC(C)C1 (stereo not given) | inactive
COc1ccccc1NC(=S)NCC1CCC(CNC(=S)Nc2ccccc2OC)CC1 (stereo not given) | inactive
CCC(=O)Nc1cccc(C(=O)OC)c1 | inactive
C/C(=N\O)c1c(O)cc(-c2ccccc2)n(-c2ccccc2)c1=O | inactive
COc1ccc(-n2c(=S)[nH]c(=O)c3cccnc32)cc1 | inactive
O=c1[nH]nc(N/N=C/c2ccc(Cl)cc2Cl)c(=O)[nH]1 | inactive
COc1ccc(/C(C)=N/NC(=O)Cn2nc([N+](=O)[O-])cc2C)cc1 | inactive
CC(=O)Nc1ccc(OCCOc2ccc([N+](=O)[O-])cc2)cc1 | inactive
Cc1ccc(C)c(N2CCN(c3ccncc3N)CC2)c1 | inactive
CCOC(=O)C1(C)C=C(Nc2cccc(OC)c2)C(=O)N1c1ccccc1 (stereo not given) | inactive
Nc1ccc2nc3c(=O)[nH]c(=S)[nH]c3nc2c1 | 2.51 µM (active)
CC(C)CC(=O)NC(=S)Nc1ccccc1N1CCCC1 | inactive
O=S(=O)(Nc1nc(SCc2ccc(Cl)cc2)n[nH]1)c1ccccc1 | inactive
S=c1[nH]c2cc3ccccc3cc2[nH]1 | inactive
C=CCn1c(=O)c2ccccc2n2nnc(C(=O)OCC)c12 | inactive
COc1ccc(/C(C#N)=C/c2ccccn2)cc1 | inactive
NNC(=O)c1ccc(COc2ccc([N+](=O)[O-])cc2)o1 | inactive
Nc1ccc(C(=O)C(=O)c2ccc(N)cc2)cc1 | inactive
COc1ccc(NS(=O)(=O)c2ccc3c(c2)CCO3)cc1 | inactive
COCCn1c(-c2ccc(Cl)cc2)nc2oc3cc(OC)ccc3c(=O)c2c1=O | inactive
